VACV Venus inh = qHTS for Stage-Specific Inhibitors of Vaccinia Orthopoxvirus: Venus Reporter Primary qHTS; Vaccinia virus Venus reporter expression, fluorescence; Potency, µM (highest dose often 36.5 µM), usual class: inhibitors; hit rate 0.46% among 330,000; AID 720580, 2013; calls by dose curve; tested in A549 cells; further: nearly all actives have a fitted effect of over 30% in size
HCMV inh = qHTS Assay for inhibitors of the human cytomegalovirus (HCMV). hit rate 4.5% among 410,000. activity change, negative = inhibition, % at 57.5 µM. AID 1259415, 2018. HFF cells, HCMV-luciferase reporter, 72 h; stronger effect = lower value; in the data active means activity change below about -60%; inconclusive means no clear call, values can overlap the other calls; inactive means above about -39%
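Screen run at 2 compound doses on HFFs infected with reporter HCMV, MOI 1 PFU/cell. Luciferase activity from cell lysates at 72 h post infection gave inhibition relative to buffer-only and Salinomycin wells.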
HCV inhibitor = qHTS Assay for Inhibitors of Hepatitis C Virus (HCV) | hit rate 3.4% among 340,000 | Huh7.5.1 HCVcc-Cre infection, luciferase reporter, 44 h | Potency, µM (series often up to 41.8 µM), usual class: inhibitors | AID 651820, 2012; active means well fitted inhibition curve with a large enough effect; inconclusive means small, poorly fitted or top-dose-only effect, or another doubt; inactive means no such curve, though single readings can be large or run the other way
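Compounds are dispensed onto cells plated 4 h earlier at 1,000 per well, with HCVcc-Cre virus (about 0.5 moi) added next. Following 44 h of culture, luminescent signal is measured for 15 sec after 15 min with substrate at room temperature.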
FMDV inh = High Throughput Screening for Foot and Mouth Disease Virus Antivirals | AID 1159524, 2015 | hit rate 1.2% among 410,000 | Potency, µM (series often up to 57.9 µM), most hits filed as inhibitors | FMDV antiviral cell-based qHTS; calls by dose curve; tested in HEK293T cells; further: read-out not given here; nearly all actives have a fitted effect of over 45% in size
VACV mCherry inh = qHTS for Stage-Specific Inhibitors of Vaccinia Orthopoxvirus: mCherry Reporter Primary qHTS; Vaccinia virus mCherry reporter infection, fluorescence; Potency, µM (highest dose often 36.5 µM), actives largely listed as inhibitors; hit rate 0.63% among 310,000; calls by dose curve; tested in A549 cells; further: nearly all actives have a fitted effect of over 35% in size
A number is an active result; 0 = inactive; ? = inconclusive; - = no result shown. Rows were chosen to be rich in hits. Some 7.3% of all compounds tested hit in one or more screens of this group.

SMILES	VACV Venus inh	HCMV inh	HCV inhibitor	FMDV inh	VACV mCherry inh
O=C(Nc1ccc(Br)cc1)c1cccc(OC(=S)N2CCOCC2)c1	0	-76.8	8.91µM	?	0
O=C(Nc1nc2ccccc2n1CCN1CCOCC1)c1ccc(COc2ccccc2Br)o1	0	?	10µM	0	?
CC(=O)Nc1ccc2nc(NC(=O)c3ccc([N+](=O)[O-])o3)sc2c1	?	-102	0	0	?
CC(c1ccon1)N(C)Cc1cn(C)nc1-c1cccc(Cl)c1 (configuration not stated)	0	0	0	?	0
COc1cccc(/C=N/NC(=O)Cn2nc(C)c([N+](=O)[O-])c2C)c1O	?	0	?	0	11µM
CCCCn1c(SCc2ccc(Cl)cc2)nc2c1c(=O)[nH]c(=O)n2C	0	0	0	35.5µM	-
CCc1ccccc1OCC(=O)Nc1cccc(S(=O)(=O)NCc2ccco2)c1	-	0	?	0	-
COc1ccc(/C=C/C(=O)c2ccccc2)cc1Cn1nnc2ccccc21	0	0	3.5µM	?	0
COc1ccccc1-c1c(C)[nH]n2c(=O)c(Cc3ccccc3)c(C)nc12	-	0	0	?	-
Cc1ccc2c(C(=O)CNc3nc(C)c(C)s3)c(C)[nH]c2c1	0	-	-	-	0
CC(=O)Nc1ccc(C(=O)CSc2nc3ccccc3n2CC(=O)N2CCCC2)cc1	-	0	0	0	-
CC(=O)C(C)Oc1ccc2c3c(c(=O)oc2c1C)CCCC3 (configuration not stated)	-	0	10µM	0	-
Cc1ccsc1/C=C/C1=Cc2c(sc(NC(=O)CSc3n[nH]c(N)n3)c2C#N)C(C)(C)C1	?	0	11µM	?	?
COc1ccc(/C=C/C(=O)c2ccccc2)cc1COc1ccc(F)cc1	-	0	?	?	-
CCN1CCN(C2=C(NS(=O)(=O)c3ccccc3)C(=O)c3ccccc3C2=O)CC1	-	-62	11µM	?	-
CS(=O)(=O)N1CCN(c2ccccc2NC(=O)c2ccc([N+](=O)[O-])o2)CC1	0	-83	11µM	?	0
CCOc1cc(NC(=O)c2ccco2)c(OCC)cc1NC(=O)COc1ccccc1C	-	?	?	0	-
O=C(Oc1ccccc1F)c1ccc2c(=O)n3c(nc2c1)CCC3	0	0	0	0	0
O=C1NCCOC(=O)[C@H](Cc2ccc(F)cc2)C/C=C\C[C@H]1CC(=O)N(CCO)Cc1ccccc1	0	0	?	?	0
O=C(NCCc1ccccc1)C(=O)NCC(c1cccnc1)N1CCN(c2ccccc2)CC1 (configuration not stated)	0	0	-	?	0
COc1ccc(C(=O)N2CC(=O)Nc3ccc(C)cc3C2c2ccc(F)cc2)c(OC)c1 (configuration not stated)	0	0	-	0	0
COC(=O)C[C@H]1C[C@H]2c3cc(NC(=O)Nc4ccc(F)cc4)ccc3O[C@H]2[C@@H](CO)O1	0	0	-	0	0
C/C(=N\OCC(=O)N/N=C/c1ccc(C)cc1O)c1cccs1	-	0	10µM	0	-
Cc1sc2ncnc(N3CCC(C(=O)Nc4ccc(S(N)(=O)=O)cc4)CC3)c2c1C	-	-79	?	?	-
CC(CCl)OC(C)CCl (configuration not stated)	0	-74	0	0	0
SMILES	VACV Venus inh	HCMV inh	HCV inhibitor	FMDV inh	VACV mCherry inh
O=C1C(NS(=O)(=O)c2cccs2)=C(N2CCOCC2)C(=O)c2ccccc21	0	?	0	?	?
CC(=O)N1CCN(C(=O)c2cccc(S(=O)(=O)N3c4ccccc4CC3C)c2)CC1 (configuration not stated)	0	0	0	0	0
CCOC(=O)N1CCC(NC(=O)CSCc2nc(-c3ccc(C)cc3)oc2C)CC1	-	-63	?	?	-
Cc1ccc(NC(=O)COc2cccc(-n3cnnn3)c2)cc1S(=O)(=O)N1CCOCC1	-	0	11µM	0	-
COc1cc(OC)c(OC)cc1C#N	0	0	0	0	0
CCOc1ccc(Nc2oc(-c3ccc(COc4ccccc4C)o3)nc2C#N)cc1	0	-71	-	0	0
COC(=O)[C@@]1(C)[C@H]2C(=O)N(C)C(=O)[C@H]2[C@H]2CN=C(SCc3ccc(C#N)cc3)N21	0	0	0.56µM	0	0
